# Measured values published in PMC8384837, “Expanding the binding specificity for RNA recognition by a PUF domain”.
# Where a chain is given by its changes, count along the chain named.
# Key:
# Experiment in all cases: yeast three-hybrid, YBZ-1, SC-Leu-His + 0.5 mM 3-AT, 4 days
# Conditions in all cases: tags: N-Gal4 AD-HA kept; label: inside an RPR1-promoter hybrid RNA with tandem MS2 sites; ssRNA
# [1] = target: PUM1 PUF domain R5-SAT (Homo sapiens, UniProt Q14671 828-1176, C1007S;R1008A;Q1011T)
# Procedure, shortened: (§1)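 The interaction score is the log change in variant frequency from input to selection. Scores were computed in log2 with a pseudocount of 1 for absent variants, using Illumina sequencing of PCR-amplified repeat regions. The input came from four days on SC-Leu and the selection from four days on SC-Leu-His + 0.5 mM 3-AT. The cells were strain YBZ-1 (LexA–MS2 coat fusion, HIS3 reporter) co-expressing Pumilio-1 PUF domain libraries and matching RNA elements from a centromeric plasmid.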
# [2] = target: PUM1 PUF domain R5-GRP (Homo sapiens, UniProt Q14671 828-1176, C1007G;Q1011P)
# Procedure, shortened: as §1
# [3] = target: PUM1 PUF domain R1-RYL (Homo sapiens, UniProt Q14671 828-1176, S863R;R864Y;Q867L)
# Procedure, shortened: as §1
# [4] = target: PUM1 PUF domain R1-SGR (Homo sapiens, UniProt Q14671 828-1176, R864G;Q867R)
# Procedure, shortened: as §1
# [5] = target: PUM1 PUF domain R4-PHM (Homo sapiens, UniProt Q14671 828-1176, N971P;Q975M)
# Procedure, shortened: as §1
# [6] = target: PUM1 PUF domain R4-CNC (Homo sapiens, UniProt Q14671 828-1176, N971C;H972N;Q975C)
# Procedure, shortened: as §1
# [7] = target: PUM1 PUF domain R8-RWR (Homo sapiens, UniProt Q14671 828-1176, N1122R;Y1123W;Q1126R)
# Procedure, shortened: as §1
# [8] = target: PUM1 PUF domain R8-RHP (Homo sapiens, UniProt Q14671 828-1176, N1122R;Y1123H;Q1126P)
# Procedure, shortened: as §1
# [9] = target: PUM1 PUF domain R3-FSG (Homo sapiens, UniProt Q14671 828-1176, C935F;R936S;Q939G)
# Procedure, shortened: as §1
# [10] = target: T1, PUM1 PUF domain R6-RYA (Homo sapiens, UniProt Q14671 828-1176, N1043R;Q1047A)
# T1 sequence: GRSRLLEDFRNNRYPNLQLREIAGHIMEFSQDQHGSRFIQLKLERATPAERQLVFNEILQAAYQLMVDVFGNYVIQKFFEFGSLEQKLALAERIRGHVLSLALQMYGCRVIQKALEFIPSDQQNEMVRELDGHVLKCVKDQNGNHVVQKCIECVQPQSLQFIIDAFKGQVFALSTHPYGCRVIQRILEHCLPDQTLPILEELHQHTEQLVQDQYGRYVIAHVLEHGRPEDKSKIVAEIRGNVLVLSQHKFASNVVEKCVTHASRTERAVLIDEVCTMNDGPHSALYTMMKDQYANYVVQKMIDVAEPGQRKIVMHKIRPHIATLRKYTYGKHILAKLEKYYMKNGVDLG
# Procedure, shortened: as §1
# [11] = target: PUM1 PUF domain R5-LFQ (Homo sapiens, UniProt Q14671 828-1176, C1007L;R1008F)
# Procedure, shortened: as §1
# [12] = target: PUM1 PUF domain R7-KYK (Homo sapiens, UniProt Q14671 828-1176, S1079K;N1080Y;E1083K)
# Procedure, shortened: as §1
# [13] = target: T2, PUM1 PUF domain R6-SYM (Homo sapiens, UniProt Q14671 828-1176, N1043S;Q1047M)
# T2 sequence: T1 sequence with R216S, A220M
# Procedure, shortened: as §1
# [14] = target: PUM1 PUF domain R4-SRC (Homo sapiens, UniProt Q14671 828-1176, N971S;H972R;Q975C)
# Procedure, shortened: as §1
# [15] = target: PUM1 PUF domain R3-CYF (Homo sapiens, UniProt Q14671 828-1176, R936Y;Q939F)
# Procedure, shortened: as §1
# [16] = target: PUM1 PUF domain R7-HHP (Homo sapiens, UniProt Q14671 828-1176, S1079H;N1080H;E1083P)
# Procedure, shortened: as §1
# [17] = target: PUM1 PUF domain R7-KRQ (Homo sapiens, UniProt Q14671 828-1176, S1079K;N1080R;E1083Q)
# Procedure, shortened: as §1
# [18] = target: PUM1 PUF domain R4-CPC (Homo sapiens, UniProt Q14671 828-1176, N971C;H972P;Q975C)
# Procedure, shortened: as §1
# [19] = target: PUM1 PUF domain R5-SFS (Homo sapiens, UniProt Q14671 828-1176, C1007S;R1008F;Q1011S)
# Procedure, shortened: as §1
# [20] = target: PUM1 PUF domain R5-QVR (Homo sapiens, UniProt Q14671 828-1176, C1007Q;R1008V;Q1011R)
# Procedure, shortened: as §1
# PUM1 PUF domain R5-GRP, sequence (Q14671 828-1176 C1007G/Q1011P): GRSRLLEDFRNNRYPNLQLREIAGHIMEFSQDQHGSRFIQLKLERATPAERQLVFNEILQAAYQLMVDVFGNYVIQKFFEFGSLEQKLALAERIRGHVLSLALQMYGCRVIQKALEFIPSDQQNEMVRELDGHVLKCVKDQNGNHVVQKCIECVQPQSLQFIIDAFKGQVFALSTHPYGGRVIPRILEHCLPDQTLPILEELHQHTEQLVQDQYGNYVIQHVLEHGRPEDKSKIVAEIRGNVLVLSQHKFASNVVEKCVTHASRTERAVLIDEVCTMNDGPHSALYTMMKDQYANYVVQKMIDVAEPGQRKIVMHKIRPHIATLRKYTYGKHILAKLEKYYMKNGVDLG
# PUM1 PUF domain R7-KYK, sequence (Q14671 828-1176 S1079K/N1080Y/E1083K): as the sequence (Q14671 828-1176 C1007G/Q1011P) above, with G180C, P184Q, S252K, N253Y, E256K counted along it
# PUM1 PUF domain R8-RHP, sequence (Q14671 828-1176 N1122R/Y1123H/Q1126P): as the sequence (Q14671 828-1176 C1007G/Q1011P) above, with G180C, P184Q, N295R, Y296H, Q299P counted along it
# PUM1 PUF domain R7-HHP, sequence (Q14671 828-1176 S1079H/N1080H/E1083P): as the sequence (Q14671 828-1176 C1007G/Q1011P) above, with G180C, P184Q, S252H, N253H, E256P counted along it
# PUM1 PUF domain R3-FSG, sequence (Q14671 828-1176 C935F/R936S/Q939G): as the sequence (Q14671 828-1176 C1007G/Q1011P) above, with C108F, R109S, Q112G, G180C, P184Q counted along it
# PUM1 PUF domain R7-KRQ, sequence (Q14671 828-1176 S1079K/N1080R/E1083Q): as the sequence (Q14671 828-1176 C1007G/Q1011P) above, with G180C, P184Q, S252K, N253R, E256Q counted along it
# PUM1 PUF domain R3-CYF, sequence (Q14671 828-1176 R936Y/Q939F): as the sequence (Q14671 828-1176 C1007G/Q1011P) above, with R109Y, Q112F, G180C, P184Q counted along it
# PUM1 PUF domain R4-CPC, sequence (Q14671 828-1176 N971C/H972P/Q975C): as the sequence (Q14671 828-1176 C1007G/Q1011P) above, with N144C, H145P, Q148C, G180C, P184Q counted along it
# PUM1 PUF domain R4-CNC, sequence (Q14671 828-1176 N971C/H972N/Q975C): as the sequence (Q14671 828-1176 C1007G/Q1011P) above, with N144C, H145N, Q148C, G180C, P184Q counted along it
# PUM1 PUF domain R1-SGR, sequence (Q14671 828-1176 R864G/Q867R): as the sequence (Q14671 828-1176 C1007G/Q1011P) above, with R37G, Q40R, G180C, P184Q counted along it
# PUM1 PUF domain R5-QVR, sequence (Q14671 828-1176 C1007Q/R1008V/Q1011R): as the sequence (Q14671 828-1176 C1007G/Q1011P) above, with G180Q, R181V, P184R counted along it
sequence,measurement,setting,value
GGCUAGAACUAGUGGAUCCCCCGGCGCCCGGCGGCUCGAGCCCGGGUAAGUGUGAAUAGUCUGCAUGCCGCCGGGCGCCAUGCCUGCAGGUCGACUCUAGAAAACAUG,binding signal,[1],2.75 log2 enrichment (interaction score)
same,binding signal,[2],1.44 log2 enrichment (interaction score)
GGCUAGAACUAGUGGAUCCCCCGGCGCCCGGCGGCUCGAGCCCGGGUAAGUGUAAAUCGUCUGCAUGCCGCCGGGCGCCAUGCCUGCAGGUCGACUCUAGAAAACAUG,binding signal,[3],2.26 log2 enrichment (interaction score)
same,binding signal,[4],3.72 log2 enrichment (interaction score)
GGCUAGAACUAGUGGAUCCCCCGGCGCCCGGCGGCUCGAGCCCGGGUAAGUGUAUAUAGUCUGCAUGCCGCCGGGCGCCAUGCCUGCAGGUCGACUCUAGAAAACAUG,binding signal,[5],5.12 log2 enrichment (interaction score)
same,binding signal,[6],3.13 log2 enrichment (interaction score)
GGCUAGAACUAGUGGAUCCCCCGGCGCCCGGCGGCUCGAGCCCGGGUAAGUGUUAAUAGUCUGCAUGCCGCCGGGCGCCAUGCCUGCAGGUCGACUCUAGAAAACAUG,binding signal,[2],0.43 log2 enrichment (interaction score)
GGCUAGAACUAGUGGAUCCCCCGGCGCCCGGCGGCUCGAGCCCGGGUAAGCGUAAAUAGUCUGCAUGCCGCCGGGCGCCAUGCCUGCAGGUCGACUCUAGAAAACAUG,binding signal,[7],7 log2 enrichment (interaction score)
same,binding signal,[8],5.5 log2 enrichment (interaction score)
GGCUAGAACUAGUGGAUCCCCCGGCGCCCGGCGGCUCGAGCCCGGGUAAGUGUAAGUAGUCUGCAUGCCGCCGGGCGCCAUGCCUGCAGGUCGACUCUAGAAAACAUG,binding signal,[9],3.59 log2 enrichment (interaction score)
GGCUAGAACUAGUGGAUCCCCCGGCGCCCGGCGGCUCGAGCCCGGGUAAGUGUAAAUAGUCUGCAUGCCGCCGGGCGCCAUGCCUGCAGGUCGACUCUAGAAAACAUG,binding signal,[5],4.14 log2 enrichment (interaction score)
same,binding signal,[10],3.02 log2 enrichment (interaction score)
same,binding signal,[11],2.45 log2 enrichment (interaction score)
same,binding signal,[12],2.18 log2 enrichment (interaction score)
same,binding signal,[13],2.79 log2 enrichment (interaction score)
same,binding signal,[14],4.65 log2 enrichment (interaction score)
same,binding signal,[7],6.58 log2 enrichment (interaction score)
same,binding signal,[2],2.96 log2 enrichment (interaction score)
same,binding signal,[15],5.41 log2 enrichment (interaction score)
same,binding signal,[8],5.42 log2 enrichment (interaction score)
GGCUAGAACUAGUGGAUCCCCCGGCGCCCGGCGGCUCGAGCCCGGGUAAGUAUAAAUAGUCUGCAUGCCGCCGGGCGCCAUGCCUGCAGGUCGACUCUAGAAAACAUG,binding signal,[12],4.11 log2 enrichment (interaction score)
same,binding signal,[16],2.33 log2 enrichment (interaction score)
GGCUAGAACUAGUGGAUCCCCCGGCGCCCGGCGGCUCGAGCCCGGGUAAGUCUAAAUAGUCUGCAUGCCGCCGGGCGCCAUGCCUGCAGGUCGACUCUAGAAAACAUG,binding signal,[12],5.83 log2 enrichment (interaction score)
same,binding signal,[17],2.89 log2 enrichment (interaction score)
same,binding signal,[16],2.54 log2 enrichment (interaction score)
GGCUAGAACUAGUGGAUCCCCCGGCGCCCGGCGGCUCGAGCCCGGGUAAGUGUAAAUUGUCUGCAUGCCGCCGGGCGCCAUGCCUGCAGGUCGACUCUAGAAAACAUG,binding signal,[3],2.71 log2 enrichment (interaction score)
GGCUAGAACUAGUGGAUCCCCCGGCGCCCGGCGGCUCGAGCCCGGGUAAGUGUACAUAGUCUGCAUGCCGCCGGGCGCCAUGCCUGCAGGUCGACUCUAGAAAACAUG,binding signal,[18],2.9 log2 enrichment (interaction score)
GGCUAGAACUAGUGGAUCCCCCGGCGCCCGGCGGCUCGAGCCCGGGUAAGUGUCAAUAGUCUGCAUGCCGCCGGGCGCCAUGCCUGCAGGUCGACUCUAGAAAACAUG,binding signal,[19],3.78 log2 enrichment (interaction score)
same,binding signal,[20],3.01 log2 enrichment (interaction score)
